MITF inhib: MITF inhibition | inhibition, % (no concentration beside the values) | 37,000 tested, 0.28% active | TRPM1 promoter luciferase, luminescence, 24 h; in the data active = inhibition above about 85%;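 note: human melanocyte line stably carrying TRPM1 promoter luciferase reporter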
Shh pathway inh: Sonic Hedgehog pathway inhibition; Shh-LIGHT2 Gli-luciferase reporter, 30 h; inhibition, % (no concentration beside the values); 22,000 tested, 2.1% active; AID 2313;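 active = mean inhibition across valid replicates above about 65%, limit read from the data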;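 note: pathway switched on by Shh-conditioned medium diluted 1 in 25 in low serum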
NOMO-1 viab: STK33 inhibitor candidate reducing NOMO-1 cell viability. NOMO-1 AML viability, CellTiter-Glo luminescence, 72 h. inhibition, % (concentration not given with the values). 37,000 tested, 7.5% active; in the data active = inhibition above about 80%
Large screens that a line does not name were inactive. Most compounds without a hit are left out; they make up all but 7.8% or so of the library.

C=CC/C=C\C/C=C\CCCCCCCc1cccc(O)c1C(=O)O	none
CCCNC(=O)N(C)c1nncnc1C(=O)NC	none
CCC(C)c1ccc(NC(=O)c2ccc(N(CC)CC)cc2)cc1 (configuration not stated)	NOMO-1 viab 120
C[C@H]1CN([C@@H](C)CO)C(=O)c2cc(NC(=O)Cc3ccccc3)ccc2O[C@@H]1CN(C)Cc1ccc(Oc2ccccc2)cc1	NOMO-1 viab 93 (no result: Shh pathway inh)
C/C=C1\C(O[C@@H]2O[C@H](CO)[C@@H](O)[C@H](O)[C@H]2O)OC=C(C(=O)OC)C1CC(=O)OC[C@H]1O[C@@H](OCCc2ccc(O)cc2)[C@H](OC(=O)CC2C(C(=O)OC)=COC(O[C@@H]3O[C@H](CO)[C@@H](O)[C@H](O)[C@H]3O)/C2=C\C)[C@@H](O)[C@@H]1O (some centres not stated)	none
COc1ccc(S(=O)(=O)Nc2ccc3c(c2)CC(=O)N([C@H](C)CO)C[C@@H](C)[C@@H](CN(C)S(=O)(=O)c2ccc(OC)cc2)O3)cc1	none
CC(C)NC(=O)N(C)C[C@@H]1Oc2ccc(NC(=O)CCCCCC(=O)Nc3ccccc3N)cc2C(=O)N([C@H](C)CO)C[C@@H]1C	none (no result: Shh pathway inh)
COc1cc2ccc(=O)oc2c(CC=C(C)C)c1OC	none
C[C@H]1CN([C@@H](C)CO)C(=O)c2cccc(NC(=O)c3nc4ccccc4s3)c2O[C@H]1CN(C)Cc1ccc(C(F)(F)F)cc1	none
COC(=O)CSc1nnc(-c2sc3ccccc3c2Cl)n1-c1ccc(OC)cc1	NOMO-1 viab 85 (no result: Shh pathway inh)
CNC[C@@H]1Oc2c(N)cccc2C(=O)N([C@@H](C)CO)C[C@@H]1C	none
CNC[C@H]1Oc2c(NC(=O)Nc3ccc(OC)cc3)cccc2C(=O)N([C@H](C)CO)C[C@H]1C	none
CCOC(=O)CSc1nc(Nc2ccc(OC)cc2)c2cnc(N(CC)CC)nc2n1	NOMO-1 viab 120
CNC[C@@H]1Oc2c(NC(=O)C3CCCCC3)cccc2C(=O)N([C@@H](C)CO)C[C@@H]1C	none
CC(C)CNC(=O)C1Sc2nnc(-c3ccccc3)n2NC1c1ccccc1 (configuration not stated)	none
Cc1ccc(CN2C(=O)C(O)(CC(=O)c3c(C)coc3C)c3cc(Cl)ccc32)cc1 (configuration not stated)	NOMO-1 viab 128 (no result: Shh pathway inh)
Cc1ccc(-c2csc3nnc(SCC(=O)c4ccc5c(c4)OCCO5)n23)cc1C	none (no result: Shh pathway inh)
O=C(/C=C/c1ccc(Cl)cc1)Nc1cccc(Cl)c1	Shh pathway inh inconclusive, NOMO-1 viab 120.1
Cc1ccccc1OCC(=O)Nc1cccc(-c2nc3ncccc3o2)c1	none (no result: Shh pathway inh)
COc1ccc(NC(=O)Nc2ccc3c(c2)CC(=O)N([C@H](C)CO)C[C@@H](C)[C@@H](CN(C)CC2CCCCC2)O3)cc1	none
Cc1ccc(S(=O)(=O)N(C)C[C@@H]2Oc3ccc(NC(=O)NC4CCCCC4)cc3CC(=O)N([C@@H](C)CO)C[C@@H]2C)cc1	NOMO-1 viab 116 (no result: Shh pathway inh)
O=C(O)C1C2C=CC(O2)C1C(=O)Nc1ccc(S(=O)(=O)N2CCc3ccccc32)cc1 (configuration not stated)	none (no result: Shh pathway inh)
C[C@H](CO)N1C[C@H](C)[C@H](CN(C)C(=O)Nc2ccc(F)cc2)Oc2ccc(NC(=O)Nc3ccc(F)cc3)cc2C1=O	Shh pathway inh 107
COc1ccc(NC(=O)Nc2ccc3c(c2)C(=O)N([C@@H](C)CO)C[C@@H](C)[C@@H](CN(C)Cc2ccncc2)O3)cc1	none
O=C(c1cc2cc(Br)ccc2oc1=O)N1CCOCC1	none
COc1ccc(OC)c(-n2c(=S)[nH]c3cc(C(=O)Nc4ccc(C)c(Cl)c4)ccc3c2=O)c1	none
C[C@@H]1CN([C@H](C)CO)C(=O)c2cccc(NS(=O)(=O)c3ccc(Cl)cc3)c2O[C@H]1CN(C)Cc1ccc(C(=O)Nc2ccccc2N)cc1	none (no result: Shh pathway inh)
N=c1n(CC(=O)c2ccco2)c2ccccc2n1Cc1ccccc1	none
C[C@H](CO)N1C[C@H](C)[C@H](CN(C)Cc2ccc(-c3ccccc3)cc2)Oc2ccc(NC(=O)Nc3ccc(F)cc3)cc2C1=O	NOMO-1 viab 104 (no result: Shh pathway inh)
CC(C)c1ccc(NC(=O)c2coc(=O)c3ccccc23)cc1	none
